# Assay results as given in PubChem BioAssay (Tox21).
# Records with an inconclusive call do not appear. A number with no mark means an inactive call. The call rests on the fitted dose curve; in most records, active means well fitted cell-killing curve with a large enough effect in the repeat runs; inconclusive means weak or mixed curves, or effect the other way; inactive means no such curve, though single readings can be large or run the other way.
# Assay: qHTS assay to identify small molecule antagonists of the vitamin D receptor (VDR) signaling pathway - cell viability counter screen (AID 743225); further: nearly all actives have a fitted effect of over 50% in size
# Details: VDR-bla HEK293T viability, CellTiter-Glo luminescence, 16 h; series mostly up to 61 µM; viability change, negative = cytotoxic: at the top concentration
# Summary of the method: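 Cytotoxicity counter screen read by CellTiter-Glo luminescence (30 min, room temperature) in the same wells as the VDR-bla antagonist readout. HEK 293T VDR-UAS-bla cells had 16 h at 37C with compound and 3 nM (final) 1-alpha,25-dihydroxyvitamin D3, then 2 h with FRET substrate.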
# On the % scale 0 is the no-effect control and ±100 the full control effect.
row,SMILES,"viability change, negative = cytotoxic"
1,C=CCCCCCCCCCCCC,4.03%
2,O=C(O)c1ccc(Cl)cc1Cl,16.2% [at 78.8 µM]
3,O=C1CC(c2ccc(Cl)cc2)CC(=O)N1,-22.9%
4,Cc1nc2n(c(=O)c1CCN1CCC(c3noc4cc(F)ccc34)CC1)CCC[C@H]2O,-2.33% [at 28.5 µM]
5,CN(C)C(=O)CNC(=O)Cc1ccccc1,16.2%
6,C=C(C)C(=O)OCC(C)(C)COC(=O)C(=C)C,8.48%
7,O=S(=O)(O)c1ccc2cc(O)c(S(=O)(=O)O)cc2c1,-9.45%
8,On1nnc2ccccc21,8.41%
9,CN=C(NC#N)Nc1ccc(C2=NNC(=O)CC2C)cc1 (centres undefined),5.39%
10,CC(=O)Nc1cccc(C)c1,4.93% [at 78.8 µM]
11,CCc1ccc(C=O)cc1,6.45%
12,OC[C@H](Cc1cccc(O)c1)[C@H](CO)Cc1cccc(O)c1,-18.4% [at 78.8 µM]
13,COc1ccc(Br)c(C)c1,3.31% [at 78.8 µM]
14,Cc1ccc(C=O)cc1C,4.3%
15,CCCC/C=C\CCCCCCCCCC=O,-0.262%
16,COc1cc2c(cc1OC)[C@@H]1CC(=O)[C@@H](CC(C)C)CN1CC2,13.1%
17,c1ccc2nccnc2c1,-2.37% [at 78.8 µM]
18,Cc1ccc2ccc(Cl)cc2n1,-5%
19,CC(=O)OC(C)OC(=O)C(C)c1ccc(-c2ccccc2)c(F)c1 (centres undefined),-0.442%
20,CC(C)(C)c1nnc(NS(=O)(=O)c2ccc(N)cc2)s1,-24.7%
21,CCn1ccc(NS(=O)(=O)c2ccc(N)cc2)nc1=O,11.6%
22,COc1ccc2c(c1)C(=O)N(CCc1ccc(S(=O)(=O)NC(=O)NC3CCCCC3)cc1)C(=O)C2(C)C,22.2%
23,Cc1ccc(S(=O)(=O)O)c(C)c1,0.0038%
24,COc1nccnc1NS(=O)(=O)c1ccc(N)cc1,5.96%
